Among the test systems are T-47D breast; BT-549 breast; MDA-MB-435 melanoma; SW-620 colon; MCF7 breast; HCT-116 colon; HCC-2998 colon; KM12 colon.
Assay in all cases: NCI-60 one-dose screen, 48 h (100 = growth as untreated, 0 = no growth, -100 = all killed)
What all share (settings): 10 µM unless noted

The values below come from PubChem BioAssay (NCI).

Compounds without any hit were thinned out: in the full panel of roughly 83,000, 20% have a hit.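 Cells were grown in 96-well plates and exposed to the test compound at a single concentration for 48 hours; results are reported as percent growth, with values below 10 considered active.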 Values without a mark were called inactive. Calls of active or inactive are those of the source.

As for `O=C(Nc1ccccc1Cl)c1c[nH]c(=O)c(-c2ccc(N3CCCOC4(CC4)C3)cc2)c1`, the growth is 31.5% in the assay with T-47D breast; 56.3% in the assay with BT-549 breast; 56.4% with MDA-MB-435 melanoma; 78.1% in the assay on SW-620 colon; 40% in the assay with MCF7 breast; 42.4% in the assay on HCT-116 colon. Also, the values for the growth in the assay on HCC-2998 colon and with KM12 colon were 67.5% and 74.3%, respectively.

Regarding `COc1ccc(-c2nn(-c3ccc(NC(=O)Nc4ccc(Cl)c(Cl)c4)cc3)cc2-c2ccncc2)cc1Cl`, the growth in the assay on T-47D breast was 22.4%; with BT-549 breast it was 14.2%; with MDA-MB-435 melanoma, 6.69% (active); with SW-620 colon, 17.6%; in the assay with MCF7 breast, 13.3%; in the assay with HCT-116 colon, 0.339% (active). For the same molecule, the figures for the growth in the assay with HCC-2998 colon and in the assay with KM12 colon were 10.4% and 2.25% (active), respectively.

For `CCc1cccc(-c2ccccc2)c1`, the growth in the assay on T-47D breast was 110%; in the assay on BT-549 breast, 97.1%; with MDA-MB-435 melanoma, 109%; with SW-620 colon, 99.8%; in the assay with MCF7 breast it was 105%; in the assay on HCT-116 colon, 98.8%. The growth in the assay on HCC-2998 colon is 110%; with KM12 colon, 102%.

Take `O=C(Nc1cccc(-n2ccc3c(NC(=O)c4ccccc4)nccc32)c1)Nc1ccc(Cl)c(C(F)(F)F)c1`: the growth in the assay on T-47D breast is 54.3%; in the assay on BT-549 breast, -5.15% (active); in the assay on MDA-MB-435 melanoma, -15.4% (active); in the assay with SW-620 colon it was 25.2%; in the assay on MCF7 breast, 19.5%; in the assay on HCT-116 colon it was 3.34% (active). Besides, the values for the growth in the assay with HCC-2998 colon and with KM12 colon were 17.2% and -16.4% (active), respectively.

On to `OC[C@@H](O)C(O[C@@H]1O[C@H](CO)[C@H](O)[C@H](O)[C@H]1O)[C@H](O)[C@@H](O)CO` (some centres not stated), for which the growth in the assay with T-47D breast was 105%; with BT-549 breast, 107%; with MDA-MB-435 melanoma, 95.4%; in the assay with SW-620 colon, 102%; in the assay on MCF7 breast, 106%; with HCT-116 colon it was 113%. For the same molecule, the growth is 95.6% in the assay with HCC-2998 colon and 103% in the assay with KM12 colon.

As for `c1ccc(OCC[P+](c2ccccc2)(c2ccccc2)c2ccccc2)cc1`, the growth was 6.07% (active) with T-47D breast; 19.6% with BT-549 breast; 4.66% (active) in the assay with MDA-MB-435 melanoma; 18.3% in the assay on SW-620 colon; 20% in the assay on MCF7 breast; 15.6% in the assay on HCT-116 colon. The results for the growth with HCC-2998 colon and in the assay on KM12 colon were 5.3% (active) and 14.9%, respectively.

In the case of `COc1ccccc1C(OC(C)=O)OC(C)=O`, the growth in the assay on T-47D breast was 95.3%; in the assay on BT-549 breast it was 102%; in the assay on MDA-MB-435 melanoma it was 104%; with SW-620 colon it was 108%; in the assay with MCF7 breast, 90.9%; in the assay on HCT-116 colon it was 95.7%. Also, the growth in the assay with HCC-2998 colon and in the assay on KM12 colon was 105% each time.

For `COc1cc(C(=O)N2CCN(C(=O)c3cc(OC)c(OCc4ccccc4)cc3N)CC2)c(N)cc1OCc1ccccc1`, the growth in the assay on T-47D breast was 114%; with BT-549 breast, 101%; in the assay on MDA-MB-435 melanoma, 127%; with SW-620 colon, 119%; in the assay on MCF7 breast it was 89.5%; in the assay with HCT-116 colon, 104%. Moreover, the growth with HCC-2998 colon was 102%; with KM12 colon, 109%.

`O=C(Nc1ccc(-n2cc(-c3ccncc3)c(-c3ccc(O)c(Cl)c3)n2)cc1)c1cc(Cl)cc(Cl)c1`: the growth in the assay with T-47D breast is 49.3%; in the assay on BT-549 breast, 25.8%; in the assay on MDA-MB-435 melanoma it was 21.5%; in the assay on SW-620 colon, 33.6%; in the assay on MCF7 breast, 33.3%; in the assay on HCT-116 colon, 17.6%. Besides, the growth is 39.3% with HCC-2998 colon and 24.3% in the assay on KM12 colon.

`CCOC(=O)CSc1nnc(-c2cc3c([nH]c4ccccc43)c(-c3cccc(O)c3)n2)n1-c1ccc(C)cc1`: the growth in the assay with T-47D breast is -5.32% (active); in the assay on BT-549 breast, 101%; in the assay on MDA-MB-435 melanoma it was 16.4%; in the assay on SW-620 colon it was 67.1%; in the assay with MCF7 breast, 35.3%; in the assay with HCT-116 colon it was 50%. In addition, the growth with HCC-2998 colon is 83.7%; in the assay with KM12 colon, 76.3%.

As for `Cc1ccc2c(C3C(C#N)=C(N)Oc4cc5ccccc5cc43)cc(=O)oc2c1` (configuration not stated), the growth was 35.9% in the assay with T-47D breast; 47.9% with BT-549 breast; -48.2% (active) in the assay with MDA-MB-435 melanoma; 27.1% with SW-620 colon; 17.9% with MCF7 breast; 15.9% in the assay with HCT-116 colon. Besides, the growth in the assay on HCC-2998 colon was 58.9%; in the assay with KM12 colon, 24.1%.

For the molecule `COc1ccc(Cn2cc3c(c2-c2cc(OC)c(OC)c(OC)c2)CCc2c(CO)noc2-3)cc1`, the growth in the assay on T-47D breast is 64.3%; in the assay on BT-549 breast it was 0.154% (active); in the assay with MDA-MB-435 melanoma, -27.1% (active); with SW-620 colon it was 21.4%; in the assay with MCF7 breast, 19.6%; in the assay with HCT-116 colon, 7.89% (active). Also, the growth with HCC-2998 colon was 26.5%; in the assay with KM12 colon, 16.5%.

For `COc1ccc(/C=C/C(=O)c2ccc(NC(=O)CSc3nnc(-c4cc(OC)c(OC)c(OC)c4)o3)cc2)cc1`, the growth was -44.5% (active) in the assay on T-47D breast; -3.02% (active) in the assay with BT-549 breast; -39.2% (active) in the assay on MDA-MB-435 melanoma; -61.5% (active) in the assay with SW-620 colon; -30.8% (active) in the assay with MCF7 breast; -76.4% (active) with HCT-116 colon. The results for the growth in the assay on HCC-2998 colon and in the assay on KM12 colon were -72% (active) and -91.8% (active), respectively.

For `CCN(CC)C(=O)C1CCN(C(=O)c2ccccc2)CC1`, the growth in the assay with T-47D breast is 98.4%; in the assay with BT-549 breast it was 93.8%; in the assay on MDA-MB-435 melanoma it was 104%; in the assay with SW-620 colon, 101%; in the assay on MCF7 breast it was 96.6%; in the assay on HCT-116 colon, 99.2%. Further, the growth in the assay with HCC-2998 colon is 106%; with KM12 colon, 101%.
